Assay results from PubChem BioAssay (EPA / NIEHS).
Activity calls are given as the source filed them. How the source made its calls: active means hit-call score of the fitted dose curve at least 0.9, where 1 is the maximum; inactive means score below 0.9.

Assays:
[1] = CEETOX_H295R_OHPREG: CeeTox H295R High-throughput Steroidogenesis Assay for OH-Pregnenolone (OHPREG) (AID 2283434); settings: actives raise or lower the signal
Procedure, shortened: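 Secreted 17alpha-hydroxypregnenolone measured by HPLC-MS/MS after liquid-liquid extraction. Human adrenal H295R cells received 48 h forskolin (10 uM) stimulation before 48 h chemical exposure at 0.1% final DMSO; MTT viability in same wells; bidirectional fit against DMSO.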

[2] = CEETOX_H295R_OHPROG: CeeTox H295R High-throughput Steroidogenesis Assay for OH-Progesterone (OHPROG) (AID 2283435); settings: actives raise or lower the signal;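 on AC50: 17alpha-hydroxyprogesterone secreted into medium measured by HPLC-MS/MS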
Procedure, shortened: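 Steps: seed H295R cells and adhere overnight; stimulate with 10 uM forskolin for 48 h; replace with chemical-containing medium (0.1% DMSO) for 48 h; extract medium with MTBE; quantify 17alpha-hydroxyprogesterone by reverse-phase C18 HPLC-MS/MS against a 7-point curve.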

[3] = CEETOX_H295R_ANDR: CeeTox H295R High-throughput Steroidogenesis Assay for Androstenedione (ANDR) (AID 2283436); settings: actives raise or lower the signal
Procedure, shortened: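 Medium from 48 h chemical-treated H295R adrenal cells was extracted with MTBE and androstenedione measured by LC-MS/MS. Activity was fit in both directions relative to DMSO. Cytotoxic concentrations were re-tested after dilution until MTT viability reached ≥70%.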

[4] = CEETOX_H295R_PROG: CeeTox H295R High-throughput Steroidogenesis Assay for Progesterone (PROG) (AID 2283442); settings: actives raise or lower the signal;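 on AC50: human H295R adrenal cells primed with 10 µM forskolin before dosing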
Procedure, shortened: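 Adrenal H295R line, forskolin-stimulated (10 uM, 48 h) before dosing. 48 h exposure, 0.1% DMSO vehicle. Secreted progesterone by reverse-phase HPLC with ESI+ MS/MS quantification; DMSO-normalised bidirectional curve fit.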

[5] = CEETOX_H295R_CORTIC: CeeTox H295R High-throughput Steroidogenesis Assay for Corticosterone (CORTIC) (AID 2283437); settings: actives raise or lower the signal
Procedure, shortened: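 Medium corticosterone was quantified by tandem mass spectrometry following 48 hours of chemical exposure (0.1% DMSO) in human H295R cells previously stimulated 48 hours with 10 uM forskolin. Viability checked by MTT; chemicals diluted and retested when viability fell below 70%.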

[6] = CEETOX_H295R_CORTISOL: CeeTox H295R High-throughput Steroidogenesis Assay for Cortisol (AID 2283438); settings: actives raise or lower the signal;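 further: cortisol secreted into medium quantified by LC-MS/MS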
Procedure, shortened: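 Cortisol synthesis by H295R cells is measured 48 h after chemical dosing, following a 48 h stimulation with 10 uM forskolin. Hormone is extracted and quantified by HPLC-MS/MS, and activity is fitted bidirectionally against the DMSO control.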

[7] = CEETOX_H295R_DOC: CeeTox H295R High-throughput Steroidogenesis Assay for DOC (AID 2283439); settings: actives raise or lower the signal
Procedure, shortened: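 Steps: seed H295R, adhere overnight; 10 uM forskolin 48 h; replace with chemical medium (0.1% DMSO) 48 h; collect medium, MTBE extraction, HPLC-MS/MS for DOC. Viability then checked by MTT; cytotoxic chemicals diluted until viability ≥70%.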

[8] = read-out: Tumor necrosis factor receptor superfamily member 6 (Homo sapiens) (UniProt P25445); experiment: LTEA_HepaRG_FAS: Life Technologies and Expression Analysis (LTEA) Assay for Fas cell surface death receptor (FAS) using HepaRG (AID 2283447); settings: mRNA level, 48 h; actives raise or lower the signal
Procedure, shortened: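 FAS transcript level was measured by TaqMan qRT-PCR against three housekeeping genes after 48 h chemical exposure. Cells were HepaRG, 0.5% DMSO vehicle, with a top concentration of 100 uM and half-log dilutions over eight points, in duplicate.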

Measured: AC50

OCc1cccc(Oc2ccccc2)c1
inactive: [1] | [4]
active: [2] 50 µM | [3] 50 µM

COCCc1ccc(OCC(O)CNC(C)C)cc1 (stereo unspecified)
active: [2] 50 µM
not listed: [3] | [8]
inactive: all other assays above

COc1ccc(CCN2CCC(Nc3nc4ccccc4n3Cc3ccc(F)cc3)CC2)cc1
active: [1] 0.698 µM | [2] 1.41 µM | [5] 1.48 µM | [6] 1.56 µM | [7] 1.52 µM | [4] 0.789 µM

BrCc1cccc(Oc2ccccc2)c1
active: [2] 36.5 µM | [3] 38.2 µM | [5] 32.7 µM
not listed: [8]
inactive: all other assays above

CC(CN=Cc1ccccc1O)N=Cc1ccccc1O (stereo unspecified)
active: [2] 1.97 µM | [6] 4.06 µM | [7] 1.7 µM
inactive: [1] | [5] | [4]

CCCCCCCCN1CCCC1=O
not listed: [3] | [8]
inactive: all other assays above

CS(=O)(=O)OCCCCOS(C)(=O)=O
inactive: [8]

CC=Cc1ccc(OCC)c(O)c1
inactive: [1] | [5] | [6] | [7]
active: [2] 11 µM | [4] 20.7 µM

Nc1ccc(N)c2c1C(=O)c1ccccc1C2=O
active: [2] 1.51 µM | [7] 4.43 µM
not listed: [8]
inactive: all other assays above

CCOC(=O)[C@@H](C)Oc1ccc(Oc2nc3ccc(Cl)cc3o2)cc1
active: [2] 10.1 µM | [7] 22.8 µM | [4] 25.7 µM
not listed: [8]
inactive: all other assays above
